Screens as filed in PubChem.
Rows were chosen to be rich in hits. Some 12% of all compounds tested hit in one or more screens of this group.
Pf growth 48h: inhibits P. falciparum growth in the first generation, 48 h; P. falciparum luciferase growth in erythrocytes, 48 h; Potency, µM (highest dose often 28.7 µM), most hits filed as inhibitors; actives 5.9% (n = 310,000); AID 504832
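A one-generation exposure of luciferase-tagged malaria parasites in RPMI 1640/Albumax erythrocyte culture, 37 C and 5% CO2. Inhibition is inferred from decreased luminescence after adding detection reagent.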
NS1 function inh: influenza NS1 inhibition; Potency, µM (series often up to 46.1 µM); actives 0.4% (n = 270,000); calls by dose curve; note: actives are rising curves; nearly all actives have a fitted effect of over 50% in size
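Read-out: OD600 growth recovery of NS1-expressing budding yeast. Cells grown overnight at 30C in -URA glucose medium, washed, resuspended and diluted 1:100 in 2% galactose assay medium, pH 6.0. Same strain lacking NS1 served as positive control.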
Pf growth 96h: P. falciparum growth inhibition at 96 hour, primary screen for plastid delayed-death inhibitors; P. falciparum luciferase reporter growth, 96 h; actives 6.9% (n = 320,000); AID 504834; Potency, µM (doses to about 28.7 µM), usual class: inhibitors
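Erythrocytes infected with luciferase-expressing P. falciparum were dispensed at 2% hematocrit and 0.05% parasitemia (final), then incubated with compounds 96 hours at 37 C in 5% CO2. Luminescence after detection reagent addition reported growth.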
HCV inhibitor: blocks hepatitis C virus; Huh7.5.1 HCVcc-Cre infection, luciferase reporter, 44 h; Potency, µM (highest dose often 41.8 µM), actives largely listed as inhibitors; actives 3.4% (n = 340,000)
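Seed cells (1,000/well) for 4 h; treat with compound and infect with HCVcc-Cre, moi about 0.5. Incubate 44 h, then detect luciferase activity.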
AMA1-RON2 inh: inhibitors of Plasmodium falciparum AMA1-RON2 interaction | AlphaScreen AMA1-biotinylated RON2 peptide binding | Potency, µM (titrated, usually from 58.2 µM), actives largely listed as inhibitors | actives 0.2% (n = 360,000); note: nearly all actives have a fitted effect of over 45% in size
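AMA1 (3D7) with his tag at 25 nM final met compounds first, then biotinylated RON2 peptide at 25 nM; detection used donor plus acceptor beads, 10 µg/mL apiece, read by AlphaScreen after 30 min at room temperature.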
SARS PLpro yeast: SARS-CoV PLP inhibition in yeast; S. cerevisiae expressing SARS-CoV PLpro, growth rescue; Potency, µM (titrated, usually from 32.9 µM), usual class: activators; actives 0.19% (n = 330,000); AID 485353; calls by dose curve; note: nearly all actives have a fitted effect of over 55% in size
Each line names hits and unclear results; the compound was inactive in the other large screens. Unless noted, calls come from the whole dose curve; as a rule, active = well fitted curve in the direction sought with a large enough effect; inconclusive = small, poorly fitted or top-dose-only effect, or another doubt; inactive = no such curve, though single readings can be large; an effect the other way counts as inactive or inconclusive.

Cc1nnc(SCC(=O)N2CCCCC2)s1	HCV inhibitor inconclusive (no result: Pf growth 96h)
Nc1ncnc2c1ncn2[C@@H]1O[C@H](C(=O)NCC2CCN(Cc3ccccc3)CC2)[C@@H](O)[C@H]1O	none (no result: Pf growth 48h, NS1 function inh, Pf growth 96h, HCV inhibitor, SARS PLpro yeast)
CCN(CC)S(=O)(=O)c1ccc(C)c(NC(=O)/C=C/c2cccs2)c1	HCV inhibitor 10µM
Cc1cc(C(=O)OCC(=O)c2cccc([N+](=O)[O-])c2)c2ccccc2n1	Pf growth 96h inconclusive
C#CCn1cc(/C=C2\NC(=O)NC2=O)c2ccccc21	AMA1-RON2 inh inconclusive
COc1ccccc1C=NN=C1c2ccccc2-c2ccccc21	HCV inhibitor inconclusive (no result: Pf growth 48h, NS1 function inh, Pf growth 96h, SARS PLpro yeast)
COc1ccc(C2=NN(C(=O)CSc3nc(=O)n4cc(C)ccc4n3)C(c3ccc(C)cc3)C2)cc1 (configuration not stated)	Pf growth 48h inconclusive, Pf growth 96h 8.3µM, HCV inhibitor inconclusive (no result: NS1 function inh)
Cn1nc(C(C)(C)C)cc1C(=O)NCc1ccc2c(c1)OCO2	HCV inhibitor 1µM
Cc1cc(N2CCOCC2)n2nc(C)c(-c3ccccc3)c2n1	HCV inhibitor 11µM (no result: Pf growth 96h)
C[C@H](NC(=O)c1ccc(Cl)c(S(=O)(=O)N2CCOCC2)c1)c1nc2ccccc2[nH]1	Pf growth 48h inconclusive, Pf growth 96h 3.29µM (no result: NS1 function inh)
Cc1ccc2[nH]c(C)c(/C=C/c3cc[n+](C)cc3)c2c1	Pf growth 48h inconclusive, HCV inhibitor inconclusive
CCN(CC)CCOC(=O)c1ccc(N/C=C(/C#N)c2nc(-c3ccc(OC)cc3)cs2)cc1	Pf growth 48h inconclusive, Pf growth 96h inconclusive, HCV inhibitor inconclusive, AMA1-RON2 inh inconclusive
CCc1ccc(N(C(=O)c2snc(C(N)=O)c2N)C(C(=O)NC2CCCC2)c2ccncc2)cc1 (configuration not stated)	Pf growth 48h inconclusive, HCV inhibitor inconclusive
O=S(=O)(c1ccc(N2CCC(c3ccc(Cl)cc3)=N2)cc1)N(CCO)CCO	none (no result: Pf growth 48h)
Cc1ccc(NC(=O)CCCCCNS(=O)(=O)c2ccc(C)cc2)cc1	Pf growth 48h inconclusive, Pf growth 96h 12µM, HCV inhibitor inconclusive
CC(=NNC1=NCCN1)c1cnn(C2=NCCN2)c1C	none (no result: Pf growth 48h, NS1 function inh, Pf growth 96h, HCV inhibitor, SARS PLpro yeast)
CCn1c(-c2ccccc2SC)n[nH]c1=S	Pf growth 96h inconclusive (no result: NS1 function inh)
O=C(Nc1cc(Br)c(O)c(Br)c1)c1cccc(NC(=O)c2ccco2)c1	Pf growth 48h inconclusive, Pf growth 96h 7.38µM
Cc1cc(C(=O)CN2C(=O)NC(C)(CC(C)C)C2=O)c(C)n1-c1ccc2c(c1)OCO2 (configuration not stated)	Pf growth 48h inconclusive, Pf growth 96h 4.1µM
O=C(O)c1cccc([As]=[As]c2cccc(C(=O)O)c2)c1 (configuration not stated)	none (no result: Pf growth 48h, Pf growth 96h, HCV inhibitor, AMA1-RON2 inh, SARS PLpro yeast)
COCCNC(=O)CCCCCNS(=O)(=O)c1ccc(C)cc1	none
Cc1ccc(-c2cc(C(=O)NC3=NCCS3)c3cc(Br)ccc3n2)o1	Pf growth 48h 9.3µM, NS1 function inh inconclusive (no result: AMA1-RON2 inh)
COC(=O)c1cc2sc(Cl)cc2n1Cc1nc(-c2cccc(C)c2)oc1C	none (no result: Pf growth 48h, HCV inhibitor, AMA1-RON2 inh)
CCOC(=O)c1c(-c2ccc(C)o2)csc1NC(=O)CSc1nnc(C)s1	Pf growth 48h 11.7µM, HCV inhibitor inconclusive
CCCNC(=O)N1CCC(n2nccc2NC(=O)CCOc2ccccc2)CC1	Pf growth 96h inconclusive
BrC(=C\c1ccccc1)/C=N/Nc1ccc2nncn2n1	HCV inhibitor inconclusive
CCSc1sccc1C1C(C#N)=C(N)N(c2cccnc2)C2=C1C(=O)CCC2 (configuration not stated)	Pf growth 48h 11.7µM
CSc1nc2ccccc2n1CC(=O)Nc1c(C)cccc1C	Pf growth 96h 7.4µM
COC(=O)/C=C/c1ccc(OC(=O)c2ccncc2)cc1	Pf growth 96h 13µM
COCCNC(=O)C(c1ccc(C)o1)N(C(=O)Cn1nnc2ccccc21)c1ccccc1 (configuration not stated)	Pf growth 96h inconclusive
CC1CC(C)CN(CCC(=O)Nc2ccc(Br)cc2)C1 (configuration not stated)	Pf growth 96h 7.4µM, HCV inhibitor inconclusive
